Results filed as inconclusive are left out. Some compounds were tested as several samples or in several runs, with calls that do not always agree. Activity calls are given as the source filed them. Calls come from the whole dose curve; as a rule, active = well fitted curve in the direction sought with a large enough effect; inconclusive = small, poorly fitted or top-dose-only effect, or another doubt; inactive = no such curve, though single readings can be large; an effect the other way counts as inactive or inconclusive.
Key:
[1] = tested on: Zika virus NS2B-NS3 protease (linked construct); assay: Primary screen NINDS Rhodamine qHTS for Zika virus inhibitors (AID 1347160); note: nearly all actives have a fitted effect of over 55% in size; note: potency is the fitted concentration of half-maximal effect
Summary of the method: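 Each compound, titrated, sat 15 min with 25 nM linked protease before 1.5 microM Rhodamine110 substrate went in. Fluorescence gain over the next 15 min, in pH 8.0 Tris with Tween 20, gave Hill-fitted curves.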

[2] = target: Calcium and integrin-binding protein 1 (Homo sapiens) (UniProt Q99828); assay: Primary qHTS for Identification of Calcium Integrin Binding Protein 1 (CIB1) Competitor (AID 1508620);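 note: GST tagged CIB1 binding a fluorescein labelled alphaIIb integrin peptide tracer; top concentration of the series differs between compounds; % is set by controls: 0 for no effect and ±100 for the full control effect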
Calcium and integrin-binding protein 1 (Homo sapiens), sequence (Q99828 whole entry, looked up): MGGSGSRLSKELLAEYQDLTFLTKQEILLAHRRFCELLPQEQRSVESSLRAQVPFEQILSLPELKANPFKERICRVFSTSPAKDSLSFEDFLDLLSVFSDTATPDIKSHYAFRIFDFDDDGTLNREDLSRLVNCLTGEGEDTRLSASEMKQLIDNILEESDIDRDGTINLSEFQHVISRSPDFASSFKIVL
Summary of the method: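 Fluorescence polarization competition: CIB1-GST (1 uM final) preincubated with compound 15 min at room temperature, then FITC-labeled alphaIIb peptide (100 nM final) added for another 15 min. Polarization read at Ex 480/Em 540.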

[3] = Primary qHTS for inhibitors of nuclear receptor binding SET domain protein 2 (NSD2) in an isogenic RCH-ACV NSD2 p.E1099K mutant (9B) (AID 1645876); note: nearly all actives have a fitted effect of over 70% in size; note: potency is the fitted concentration of half-maximal effect; for activity change, negative = viability loss: % is set by controls: 0 for no effect and ±100 for the full control effect
[4] = Primary qHTS for inhibitors of nuclear receptor binding SET domain protein 2 (NSD2) in an RCH-ACV wild type WT cells (2C) (AID 1645877); note: potency is the fitted concentration of half-maximal effect; nearly all actives have a fitted effect of over 70% in size
[5] = target: Glutathione peroxidase 1 (Homo sapiens) (UniProt P07203); assay: Primary qHTS Assay for Inhibitors of Recombinant Selenoprotein Glutathione Peroxidase 1 (GPX1) (AID 1845191); note: nearly all actives have a fitted effect of over 65% in size
Glutathione peroxidase 1 (Homo sapiens), sequence (P07203 whole entry, looked up): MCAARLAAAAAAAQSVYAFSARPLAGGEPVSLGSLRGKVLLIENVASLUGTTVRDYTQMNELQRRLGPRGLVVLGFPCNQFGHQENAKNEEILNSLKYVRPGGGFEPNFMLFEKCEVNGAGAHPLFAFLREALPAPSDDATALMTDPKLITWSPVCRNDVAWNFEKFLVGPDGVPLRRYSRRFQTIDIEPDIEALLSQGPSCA
Summary of the method: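 GPX1 10 nM, GR 100 nM, GSH 1 mM, NADPH 0.5 mM, CHP 0.5 mM (final). 30-min cpd preincubation, RT. Ex340/Em450 read t=0, t=15 min.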

[6] = target: Phospholipid hydroperoxide glutathione peroxidase GPX4 (Homo sapiens) (UniProt P36969); assay: Primary qHTS Assay for Inhibitors of Recombinant Selenoprotein Glutathione Peroxidase 4 (GPX4) (AID 1845192); details: outcome: dose series up to 50 µM unless noted; note: nearly all actives have a fitted effect of over 65% in size
Phospholipid hydroperoxide glutathione peroxidase GPX4 (Homo sapiens), sequence (P36969 whole entry, looked up): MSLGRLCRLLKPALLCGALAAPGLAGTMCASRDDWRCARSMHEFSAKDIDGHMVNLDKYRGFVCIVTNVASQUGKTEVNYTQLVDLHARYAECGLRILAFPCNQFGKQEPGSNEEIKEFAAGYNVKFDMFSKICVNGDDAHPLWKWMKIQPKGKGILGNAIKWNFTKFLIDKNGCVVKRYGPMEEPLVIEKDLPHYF
Summary of the method: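 qHTS, GR-coupled: GPX4 200 nM + cpd 30 min RT → GSH 1 mM, NADPH 0.5 mM, GR 100 nM → CHP 0.5 mM start; fluor 340/450 at t0 and t15 min; no-enzyme wells as control.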

[7] = target: Luciferin 4-monooxygenase (Photinus pyralis) (UniProt P08659); assay: Primary firefly luciferase (FLuc) qHTS assay for identification of artifact compounds. (AID 1845220); note: nearly all actives have a fitted effect of over 60% in size
Summary of the method: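 qHTS, 15 min compound preincubation with substrate (10 uM luciferin, 10 uM ATP) at RT, then 10 nM FLuc; 5 min; luminescence; % inhibition vs no-enzyme/DMSO controls, 4-parameter Hill fit.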

[8] = Primary fluorescence-based thiol-reactive (MSTI) qHTS assay for identification of artifact compounds. (AID 1845221); note: nearly all actives have a fitted effect of over 65% in size; note: potency is the fitted concentration of half-maximal effect
Summary of the method: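 First, 4 uM MSTI in 2% DMSO/PBS pH 7.4 was dispensed; next, compounds were added; then plates sat 1 h at room temperature without light. Finally, emission at 598 nm was recorded.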

[9] = tested on: Nanoluciferase (engineered Oplophorus gracilirostris luciferase); assay: Primary Nanoluciferase (NLuc) qHTS assay for identification of artifact compounds. (AID 1845222)
Summary of the method: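 Luminescence read-out of secreted NLuc in S16 cell conditioned medium (1:55); compounds tested with 15 min RT preincubation, then Nano-Glo substrate 1:100, 5 min. % inhibition vs no-enzyme and DMSO controls, 4-parameter Hill fit.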

C33A = assay: Primary qHTS to identify gynecologic anti-cancer compounds using libraries of approved drugs and bioactive compounds (AID 1345084); details: Gynecologic cancer cell panel viability, ATPlite luminescence, 48 h; series mostly up to 57.5 µM; note: % is set by controls: 0 for no effect and ±100 for the full control effect; nearly all actives have a fitted effect of over 55% in size
Summary of the method: (§1)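 48 h compound exposure at 37 C, 5% CO2; five-point qHTS. ATPlite luminescence readout of cell ATP.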

CASKI = assay: as above; details: Gynecologic cancer cell panel viability, ATPlite luminescence, 48 h; series mostly up to 57.5 µM
Summary of the method: as §1

Es-2 = assay: as above; details: Gynecologic cancer cell panel viability, ATPlite luminescence, 48 h; series mostly up to 57.5 µM
Summary of the method: as §1

HeLa = assay: as above; details: Gynecologic cancer cell panel viability, ATPlite luminescence, 48 h; series mostly up to 57.5 µM
Summary of the method: as §1

Hek293T = assay: as above; details: Gynecologic cancer cell panel viability, ATPlite luminescence, 48 h, control line for the selectivity index; series mostly up to 57.5 µM
Summary of the method: as §1

JEG-3 = assay: as above; details: Gynecologic cancer cell panel viability, ATPlite luminescence, 48 h; series mostly up to 57.5 µM
Summary of the method: as §1

OV90 = assay: as above; details: Gynecologic cancer cell panel viability, ATPlite luminescence, 48 h; series mostly up to 57.5 µM
Summary of the method: as §1

PA-1 = assay: as above; details: Gynecologic cancer cell panel viability, ATPlite luminescence, 48 h; series mostly up to 57.5 µM
Summary of the method: as §1

Tov-21-G = assay: as above; details: Gynecologic cancer cell panel viability, ATPlite luminescence, 48 h; series mostly up to 57.5 µM
Summary of the method: as §1

Tov112D = assay: as above; details: Gynecologic cancer cell panel viability, ATPlite luminescence, 48 h; series mostly up to 57.5 µM
Summary of the method: as §1

[10] = Primary redox qHTS assay for identification of artifact compounds. (AID 1845223);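 note: 0% = DMSO and 100% = reference compound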
Summary of the method: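 Redox-cycling detection via DTT (250 uM final) oxidation coupled to Amplex Red (25 uM)/HRP (250 mU/mL) in HBSS. 15 min preincubation plus 30 min after DTT, room temperature. Ex/Em 525/598 nm; 4-parameter Hill fit against DMSO and 10 uM DA3003.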

C[C@@H](c1nc(-c2ccc(C#N)cc2)cs1)[C@](O)(Cn1cncn1)c1cc(F)ccc1F
inactive: Potency [1] | outcome [2] | Potency [5] | Potency [6] | Potency [7] | Potency [8] | Potency [9] | Potency (C33A) | Potency (CASKI) | Potency (Es-2) | Potency (HeLa) | Potency (Hek293T) | Potency (JEG-3) | Potency (OV90) | Potency (PA-1) | Potency (Tov-21-G) | Potency (Tov112D)
active: Potency [3] 8.17 µM | Potency [4] 11.5 µM

N#Cc1c[nH]c2c(C(=O)N3CCN(CCc4ccc(F)cc4)CC3)cccc12
inactive: outcome [2] | Potency [5] | Potency [7] | Potency [8] | Potency [9] | Potency (C33A) | Potency (CASKI) | Potency (Es-2) | Potency (HeLa) | Potency (Hek293T) | Potency (JEG-3) | Potency (OV90) | Potency (PA-1) | Potency (Tov-21-G) | Potency (Tov112D)

O=C(NCc1ccc(Oc2ccccc2)cc1)c1nc(-c2cc(Br)c(O)c(Br)c2)no1
active: Potency [1] 2.51 µM | Potency [4] 20.5 µM | Potency [8] 0.423 µM
inactive: Potency [5] | Potency [6] | Potency [7] | Potency [9] | Potency (C33A) | Potency (CASKI) | Potency (Es-2) | Potency (HeLa) | Potency (Hek293T) | Potency (JEG-3) | Potency (OV90) | Potency (PA-1) | Potency (Tov-21-G) | Potency (Tov112D)

CCC[C@@H](NC(=O)N1C(=O)C(CC)(CC)[C@@H]1Oc1ccc(C(=O)N2CCN(C)CC2)cc1)c1ccc2c(c1)OCO2
inactive: Potency [1] | outcome [2] | Potency [5] | Potency [7] | Potency [9] | Potency (C33A) | Potency (CASKI) | Potency (Es-2) | Potency (HeLa) | Potency (Hek293T) | Potency (JEG-3) | Potency (OV90) | Potency (PA-1) | Potency (Tov-21-G) | Potency (Tov112D)

C=C(C)C(=O)OC1[C@@H]2C(=C)C(=O)O[C@@H]2C[C@@H](C)[C@@H]2C=CC(=O)[C@@]12C (stereo partly drawn)
active: Potency [4] 10.1 µM
inactive: Potency [1] | outcome [2] | Potency [5] | Potency [6] | Potency [7] | Potency [8] | Potency [9] | Potency (C33A) | Potency (CASKI) | Potency (Es-2) | Potency (HeLa) | Potency (JEG-3) | Potency (OV90) | Potency (Tov112D)

CC[C@H](CO)Nc1nc(Nc2cccc(-c3ccccn3)c2)c2ncn(C(C)C)c2n1
active: Potency [4] 16.3 µM
inactive: Potency [1] | outcome [2] | Potency [5] | Potency [6] | Potency [7] | Potency [8] | Potency [9] | Potency (C33A) | Potency (CASKI) | Potency (Es-2) | Potency (HeLa) | Potency (Hek293T) | Potency (JEG-3) | Potency (Tov112D)

CN(CCCNC(=O)c1ccc2nc3c(c(Cl)c2c1)CCCC3)Cc1ccccc1
active: Potency [3] 12.9 µM | Potency [4] 8.17 µM
inactive: Potency [1] | outcome [2] | Potency [5] | Potency [6] | Potency [7] | Potency [8] | Potency [9] | Potency [10] | Potency (C33A) | Potency (CASKI) | Potency (Es-2) | Potency (HeLa) | Potency (Hek293T) | Potency (JEG-3) | Potency (OV90) | Potency (PA-1) | Potency (Tov-21-G) | Potency (Tov112D)

O=C(NNc1ccccc1)c1ccncc1
inactive: Potency [1] | outcome [2] | Potency [3] | Potency [5] | Potency [6] | Potency [7] | Potency [8] | Potency [9] | Potency [10] | Potency (C33A) | Potency (CASKI) | Potency (HeLa) | Potency (JEG-3) | Potency (OV90) | Potency (Tov-21-G)

CC1CCC(n2c3cnccc3c3cnc(Nc4ccc5c(n4)CCN(C(=O)CO)C5)nc32)CC1 (stereo not drawn)
active: Potency [3] 2.59 µM | Potency [4] 2.31 µM
inactive: Potency [1] | outcome [2] | activity change, negative = viability loss [3] -24.3% [at 9.23 µM] | Potency [5] | Potency [6] | Potency [7] | Potency [8] | Potency [9] | Potency [10] | Potency (C33A) | Potency (CASKI) | Potency (Es-2) | Potency (HeLa) | Potency (Hek293T) | Potency (JEG-3) | Potency (OV90) | Potency (Tov-21-G) | Potency (Tov112D)

CCCCn1c(-c2ccccc2)nc(-c2ccccc2)c1CN(Cc1ccc2c(c1)OCO2)Cc1ccc2c(c1)OCO2
active: Potency [4] 18.3 µM
inactive: Potency [1] | outcome [2] | Potency [5] | Potency [6] | Potency [7] | Potency [9] | Potency [10] | Potency (C33A) | Potency (Es-2) | Potency (HeLa) | Potency (Hek293T) | Potency (JEG-3) | Potency (OV90) | Potency (PA-1) | Potency (Tov-21-G) | Potency (Tov112D)

Cc1ccc(C(=O)N2CCN(c3ccc([N+](=O)[O-])cc3)CC2)cc1Cl
inactive: Potency [1] | outcome [2] | Potency [5] | Potency [6] | Potency [7] | Potency [8] | Potency [9] | Potency [10] | Potency (C33A) | Potency (CASKI) | Potency (Es-2) | Potency (HeLa) | Potency (Hek293T) | Potency (JEG-3) | Potency (OV90) | Potency (PA-1) | Potency (Tov-21-G) | Potency (Tov112D)
active: Potency [3] 12.9 µM | Potency [4] 11.5 µM

CCC(C)n1cc(C)c2c(C(=O)NCc3c(C)cc(C)[nH]c3=O)cc(-c3ccc(N4CCNCC4)nc3)cc21 (stereo not drawn)
inactive: outcome [2] | Potency [7] | Potency [10] | Potency (C33A) | Potency (CASKI) | Potency (Es-2) | Potency (HeLa) | Potency (Hek293T) | Potency (JEG-3) | Potency (OV90) | Potency (PA-1) | Potency (Tov-21-G) | Potency (Tov112D)
active: Potency [3] 20.5 µM | Potency [4] 14.5 µM

Reference: PubChem BioAssay (NCATS)
